Screens from PubChem.
The entries come from a sample that favours hits as a whole.
Pf Dd2 inh: blocks in vitro growth of P. falciparum Dd2. P. falciparum Dd2 growth, SYBR Green, 72 h. Potency, µM (series often up to 28.9 µM), hits mostly inhibitors. 120,000 tested, 4.3% active. AID 1347417; active = well fitted inhibition curve with a large enough effect; also: nearly all actives have a fitted effect of over 65% in size
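Infected erythrocytes (Dd2, 0.3% parasitemia, 2.5% hematocrit final) are added to compound in RPMI-1640/Albumax II medium, grown 72 h at 37C in low oxygen, then lysed with saponin/Triton-X containing SYBR Green and read by fluorescence.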
Hits are given with their value; . = inactive; [ ] = dose if it differs, or a comment.

SMILES	Pf Dd2 inh
Cc1ccsc1[C@@H]1CCN(C(=O)c2ccccc2-c2ncc[nH]2)C[C@H]1O	.
COc1ccccc1C(=O)N1CCCN(Cc2ccc3c(c2)OCO3)c2ccccc21	.
Cc1ccc2nc(NC(=O)C3CC(=O)N(c4n[nH]c5ccccc45)C3)sc2c1 (configuration not stated)	.
CCc1ccc(NC(=O)CN(c2ccc(Cl)cc2)S(=O)(=O)c2ccsc2C(=O)OC)cc1	11.2µM
Cn1cnc(S(=O)(=O)N2CCC3(CC2)NCCc2c3[nH]c3ccccc23)c1	.
COc1ccc(C(=O)N2CCc3nc(C4CC4)nc(-c4ccc(Cl)cc4)c3CC2)cc1	10µM
Cc1nnc(-c2cc(N3CCN(c4ccccn4)CC3)ccn2)n1C(C)C	.
O=C(c1ccc[n+]([O-])c1)N1CCC2(CCCN(CC3CCCCC3)C2=O)C1 (configuration not stated)	.
CCc1cnc(N2CCC3(CC2)C(=O)Nc2cc(OCc4ccccc4)c(OC)cc23)nc1	.
CC(=O)Nc1cccc(-c2nnc(SCC(=O)c3cc([N+](=O)[O-])ccc3Cl)o2)c1	.
Cc1cc(C(=O)N2CCC(c3nc(C4CCOCC4)no3)CC2)n(C)n1	.
CCC(=O)C1=C(c2cccc([N+](=O)[O-])c2)N(C(=O)CC)n2c(nnc2C2CCCCC2)S1	1.4µM
CN1CCN(C(=O)Cc2c[nH]c3ncc(-c4ccc5c(c4)OCO5)cc23)CC1	.
COCCNC(=O)C1COC2(CCN(C(=O)c3ccc(F)cc3)CC2)N1C(=O)c1cccc(C)c1 (configuration not stated)	.
CC(C)c1nc2c(c(-c3ccc(Cl)cc3)n1)CCN(CC1CC1)CC2	.
Cc1ccc(C(=O)N2CCc3nc(C4CC4)nc(-c4ccc(Cl)cc4)c3CC2)cc1	.
CCc1ccc(C2CC(C(=O)NC(C)c3ccccc3)CN(C(=O)c3ccoc3)C2)cc1 (configuration not stated)	.
COc1cc2c(cc1Oc1ccccc1)NC(=O)C21CCN(C(=O)Cc2ccccc2)CC1	.
CC(C)NC(=O)NC[C@H]1C[C@@H]2CCN1C[C@@H]2CN(C)Cc1ccccc1	.
COc1ccc(C2Cn3nnc(C(=O)N4CCC(C(=O)NCc5ccccc5F)CC4)c3CO2)cc1 (configuration not stated)	.
COc1ccc(S(=O)(=O)NC[C@H]2C[C@@H]3CCN2C[C@@H]3CN2CCc3ccccc32)cc1	11µM
COCCN1CCCN(C(=O)C2CCC2)c2ccccc21	.
CCC(=O)C1=C(c2cccc(OC)c2)N(C(=O)CC)n2c(nnc2C2CCCCC2)S1	2.8µM
Cc1ccccc1Nc1c(-c2c(F)cccc2Cl)nc2ccc(Br)cn12	10µM
CCc1nc2c(c(-c3ccc(Cl)cc3)n1)CCN(C(=O)c1ccc(OC)cc1)CC2	.
SMILES	Pf Dd2 inh
Cn1ccc(C(=O)N2CC(COc3ccccc3)C3(C2)CN(c2ccccc2)C3)n1 (configuration not stated)	.
Cc1ccc(-c2cc(C(=O)N3CCN(S(=O)(=O)c4ccc(Br)s4)CC3)[nH]n2)cc1C	.
COc1ccc(-c2nc(C)nc3c2CN([S+](=O)([O-])c2cccc(OC)c2)CC3)cc1	.
Cc1ccc(CNC(=O)CCC[C@@H]2[C@H]3CCCN4CCC[C@@H](CN2Cc2ccccc2)[C@@H]34)o1	3.55µM
O=C(CCc1cnccn1)N1CCOC(CCCc2ccccc2)C1 (configuration not stated)	.
CN(Cc1ccc(OC(F)(F)F)cc1)Cc1cccn1C	.
CC1(C)[C@H]2CC[C@@H](CNC(=O)c3ccccc3)[C@@H]1C2	.
Cn1cnc2cc(-c3cccc4[nH]ncc34)cc(C(=O)NCc3cccnc3)c21	.
COC(=O)c1sccc1S(=O)(=O)N(CC(=O)Nc1ccccc1F)c1ccccc1	.
O=C(Nc1ccc(C(F)(F)F)cc1)N1CCCC(Cn2c(C3CC3)nc3cccnc32)C1 (configuration not stated)	.
COc1cc2c(cc1OCc1ccccc1)N(C(=O)Cc1ccc3c(c1)OCO3)CC21CCN(C)CC1	.
Cc1cccc(NC(=O)Cn2c(-c3cccc(Cl)c3)nc(C)c(CCO)c2=O)c1	.
CCn1c2c(c(=O)n1-c1ccccc1)CCN(Cc1cncc(OC)c1)C2	.
CN1CCC(Cc2ccc(C(=O)O)cc2)CC1	.
Clc1ccc2nc(-c3ccc(N4CCOCC4)cc3)c(Nc3ccccc3)n2c1	.
CCOC(=O)c1cc(-c2ccc(OC)cc2)n(CCC(=O)NCc2ccccc2OC)c1C	7.9µM
CC1(C)N=C(c2ccccc2)C(=O)N1CC(=O)NC1CCc2ccccc21 (configuration not stated)	.
CCOc1ccc(CN(CCc2ccc3c(c2)OCO3)Cc2cc(OC)ccc2O)cc1	0.708µM
COc1cc2c(cc1CCc1ccccc1)N(C(=O)c1ccn(C)n1)CC21CCN(C(C)=O)CC1	10µM
COc1cccc(CNCc2cccn2-c2nnc(N3CCN(c4ccccc4)CC3)s2)c1	10µM
CNC(=O)[C@@H]1CN(S(=O)(=O)c2cc(F)ccc2C)C[C@H]1C1CCN(C)CC1	.
COCCN1CCNc2cc(-c3ccc(Oc4ccccc4)cc3)ncc2C1	.
COc1ccc(CN2C(=O)[C@@H]3C[C@@H](CN3C)Oc3ccccc32)cc1	.
CN(C)C[C@@H]1CN(S(C)(=O)=O)C[C@H]1N	.
